Where “and” joins values, the source holds several entries; their conditions need not be identical. Equal values may be shown once. Records with an inconclusive call do not appear. Calls of active or inactive are those of the source. Unless noted, calls follow the shape of the dose curve; as a rule, active = well fitted curve in the direction sought with a large enough effect in the repeat runs; inconclusive = weak or mixed curves; inactive = no such curve, though single readings can be large; an effect the other way counts as inactive or inconclusive.

Experimental findings from PubChem BioAssay (Tox21) are described below.

A short description of experiment [1]: A CellTox Green Cytotoxicity Assay to monitor cytotoxicity in HEK293 cells - 32 hour (AID 1224881). Also: nearly all actives have a fitted effect of over 40% in size. Also: potency is read from the fitted curve at half-maximal effect. In outline: (§1)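 Fluorescence intensity, read at 0, 8, 16, 24, 32 and 40 h of compound treatment, reflected dye binding to DNA of dead HEK293 cells; compounds (23 nL, DMSO) were added 5 h after plating cells with reagent.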
The nature of experiment [2]: A CellTox Green Cytotoxicity Assay to monitor cytotoxicity in HepG2 cells - 0 hour (AID 1224882). Also: nearly all actives have a fitted effect of over 35% in size. In outline:
(§2)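 Using 1536-well format, dye-containing HepG2 suspension was seeded, allowed 5 h at 37 C/5% CO2, dosed by pintool with compounds, positive and negative controls, and imaged for fluorescence across 40 h.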

A short description of experiment [3]: A CellTox Green Cytotoxicity Assay to monitor cytotoxicity in HepG2 cells - 32 hour (AID 1224883). Also: nearly all actives have a fitted effect of over 50% in size. Also: potency is read from the fitted curve at half-maximal effect. In outline:
as §2

Experiment [4] is described as follows: A CellTox Green Cytotoxicity Assay to monitor cytotoxicity in HEK293 cells - 8 hour (AID 1224884). Also: nearly all actives have a fitted effect of over 35% in size. Also: potency is read from the fitted curve at half-maximal effect. In short, it runs like this:
as §1

Experiment [5] in a line: qHTS RealTime-Glo MT Cell Viability Assay in HepG2 cells - 16 hour (AID 1224885). Also: nearly all actives have a fitted effect of over 50% in size. Also: potency is read from the fitted curve at half-maximal effect. In outline:
(§3)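 Real-time, nonlytic viability: 600 HepG2 cells/well mixed with NanoLuc enzyme plus prosubstrate; 5 h settle, compound (DMSO) added by pintool; luminescence monitored over 40 h at 37 C.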
A general note: qHTS replaces the single test concentration by a dilution series.

The nature of experiment [6]: qHTS RealTime-Glo MT Cell Viability Assay in HEK293 cells - 24 hour (AID 1224886). Also: nearly all actives have a fitted effect of over 50% in size. Also: potency is read from the fitted curve at half-maximal effect. In short, it runs like this: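 Cells + reagent dispensed (600 cells/well, HEK293) → 5 h at 37 C/5% CO2 → 23 nL compound in DMSO pinned → 40 h at 37 C → luminescence read at 0, 8, 16, 24, 32, 40 h.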
Experiment [7] in a line: qHTS RealTime-Glo MT Cell Viability Assay in HEK293 cells - 8 hour (AID 1224887). Also: nearly all actives have a fitted effect of over 50% in size. Also: potency is read from the fitted curve at half-maximal effect. In outline: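 Viable HEK293 cells reduce a cell-permeant prosubstrate; the product diffuses out and is consumed by NanoLuc in the medium to give light. Compounds went in after a 5 h incubation and plates were read over the treatment course.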
The nature of experiment [8]: A CellTox Green Cytotoxicity Assay to monitor cytotoxicity in HEK293 cells - 16 hour (AID 1224888). Also: nearly all actives have a fitted effect of over 35% in size. In outline:
as §1

Experiment [9] is described as follows: qHTS RealTime-Glo MT Cell Viability Assay in HepG2 cells - 0 hour (AID 1224889). Also: nearly all actives have a fitted effect of over 50% in size. In short, it runs like this:
as §3

Experiment [10] can be described thus: A CellTox Green Cytotoxicity Assay to monitor cytotoxicity in HepG2 cells - 8 hour (AID 1224890). Also: nearly all actives have a fitted effect of over 45% in size. Also: potency is read from the fitted curve at half-maximal effect. In outline: as §2
Experiment [11] can be described thus: qHTS assay to identify small molecule antagonists of the estrogen receptor alpha (ER-alpha) signaling pathway using the BG1 cell line in the presence of 0.1 nM 17-beta-estradiol - cell viability counter screen (AID 1259241). Also: nearly all actives have a fitted effect of over 40% in size. Also: potency is read from the fitted curve at half-maximal effect. In short, it runs like this:
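Cytotoxicity counter-screen: live-cell protease activity measured by fluorescence (30 min reagent step) in the same wells. Cells were VM7Luc4E2 with endogenous ER-alpha and ERE-driven luciferase, treated 22 hr at 37C alongside 0.1 nM 17beta-estradiol final.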

Experiment [12] can be described thus: qHTS assay to identify small molecule antagonists of the androgen receptor (AR) signaling pathway using the MDA cell line in the presence of 0.5 nM R1881 - cell viability counter screen (AID 1259242). Also: nearly all actives have a fitted effect of over 45% in size. Also: potency is read from the fitted curve at half-maximal effect. In short, it runs like this: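 Viability of MDA-kb2 cells was multiplexed with the luciferase AR readout; after 16 hr with compounds and R1881 at 0.5 nM final, CellTiter-Fluor fluorescence was recorded.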

The nature of experiment [13]: qHTS assay to identify small molecule HDAC inhibitors (AID 1259364). Also: potency is read from the fitted curve at half-maximal effect.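 Also: wild-type HCT-116 cells with endogenous class I/II HDAC activity; nearly all actives have a fitted effect of over 45% in size.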 In short, it runs like this:
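Read-out: luminescence of HDAC-Glo I/II reagent, 30 min RT, reflecting class I/II deacetylase activity in whole HCT-116 cells pre-exposed 2 h to DMSO-dissolved compounds.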

A short description of experiment [14]: qHTS assay to identify small molecule agonists of the sonic hedgehog signaling (Shh) pathway - cell viability counter screen (AID 1259366). Also: nearly all actives have a fitted effect of over 50% in size. Also: potency is read from the fitted curve at half-maximal effect. In outline:
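Cytotoxicity counter screen: CellTiter-Fluor reagent added after 23 h compound exposure, then 1 h at 37C and fluorescence read. Cells were 3T3 Gli1-Luc, seeded 2,000 per well and dosed 4 h post-plating.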

Experiment [15] is described as follows: qHTS assay to identify small molecule antagonists of the sonic hedgehog signaling (Shh) pathway - cell viability counter screen (AID 1259367). Also: nearly all actives have a fitted effect of over 55% in size. Also: potency is read from the fitted curve at half-maximal effect. In short, it runs like this:
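Seed 3T3 Gli1-Luc cells at 2,000 per well; incubate 4 hr; add compound in DMSO, then conditioned medium; incubate at 37C with 5% CO2; add CellTiter-Fluor after 23 hr; read fluorescence 1 hr later.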

Experiment [16] in a line: qHTS assay to identify small molecule agonists of the sonic hedgehog signaling (Shh) pathway (AID 1259368; calls by dose curve;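 also: NIH/3T3-derived 3T3Gli1-Luc cells carrying a stable Gli1-driven firefly luciferase reporter; series mostly up to about 92 µM; nearly all actives have a fitted effect of over 15% in size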). In short, it runs like this: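 A Gli1 transcriptional response element controlled firefly luciferase in 3T3Gli1-Luc cells. Compounds and a positive control were added 4 hr after plating, and cells were incubated a further 24 hr at 37 C before luminescence detection.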

Experiment [17] in a line: qHTS assay to identify small molecule HDAC inhibitors - cell viability counter screen (AID 1259365). In short, it runs like this:
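CellTiter-Glo luminescence (30 min, room temperature) reported viability after a 2 h compound exposure at 37 C. Cells: wild-type HCT-116, 1,500 per well, seeded the night before.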

In experiment [18] the target is Androgen receptor (Homo sapiens) (UniProt P10275). As to the kind of experiment: qHTS assay to identify small molecule antagonists of the androgen receptor (AR) signaling pathway using the MDA cell line in the presence of 0.5 nM R1881 (AID 1259243). In outline:
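Reporter cells cultured without CO2 receive test chemicals, then 0.5 nM R1881 final; after 16 hr at 37C, ONE-Glo is added and light output recorded.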

A short description of experiment [19]: qHTS assay to identify small molecule phospholipidosis (PLD) inducers (AID 1259344; active = well fitted curve in the direction sought with a large enough effect; an effect the other way counts as inactive or inconclusive). In short, it runs like this: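 Quantitative HTS in HepG2: compound plus LipidTOX Red dye for 24 h, paraformaldehyde fixation with Hoechst 33342, widefield high-content imaging; amiodarone as positive and DMSO as negative control.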
In experiment [20] the target is Estrogen receptor (Homo sapiens) (UniProt P03372). As to the kind of experiment: qHTS assay to identify small molecule antagonists of the estrogen receptor alpha (ER-alpha) signaling pathway using the BG1 cell line in the presence of 0.1 nM 17-beta-estradiol (AID 1259244). Also: nearly all actives have a fitted effect of over 50% in size. In outline: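 Estradiol at 0.1 nM (final) stimulates the endogenous ER-alpha of VM7Luc4E2 cells carrying an ERE-driven luciferase; compounds are co-incubated 22 h at 37C and luciferase output quantified by luminescence.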
Estrogen receptor (Homo sapiens), sequence (P03372 whole entry, looked up): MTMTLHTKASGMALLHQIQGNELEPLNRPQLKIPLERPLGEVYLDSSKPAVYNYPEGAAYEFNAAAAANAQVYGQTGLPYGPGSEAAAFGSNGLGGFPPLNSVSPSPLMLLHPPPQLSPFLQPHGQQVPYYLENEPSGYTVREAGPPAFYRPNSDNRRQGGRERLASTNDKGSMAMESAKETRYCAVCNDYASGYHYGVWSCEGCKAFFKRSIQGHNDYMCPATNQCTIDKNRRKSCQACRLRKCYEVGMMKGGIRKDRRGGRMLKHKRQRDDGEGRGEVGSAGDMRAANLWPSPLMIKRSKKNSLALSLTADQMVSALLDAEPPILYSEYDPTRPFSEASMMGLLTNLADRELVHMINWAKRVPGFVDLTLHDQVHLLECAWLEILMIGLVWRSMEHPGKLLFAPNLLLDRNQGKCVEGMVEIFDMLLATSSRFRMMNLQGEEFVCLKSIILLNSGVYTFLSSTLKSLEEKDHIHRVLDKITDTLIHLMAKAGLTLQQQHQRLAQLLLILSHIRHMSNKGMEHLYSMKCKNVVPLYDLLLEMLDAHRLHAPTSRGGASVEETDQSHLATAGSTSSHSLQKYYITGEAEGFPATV

Androgen receptor (Homo sapiens), sequence (P10275 whole entry, looked up): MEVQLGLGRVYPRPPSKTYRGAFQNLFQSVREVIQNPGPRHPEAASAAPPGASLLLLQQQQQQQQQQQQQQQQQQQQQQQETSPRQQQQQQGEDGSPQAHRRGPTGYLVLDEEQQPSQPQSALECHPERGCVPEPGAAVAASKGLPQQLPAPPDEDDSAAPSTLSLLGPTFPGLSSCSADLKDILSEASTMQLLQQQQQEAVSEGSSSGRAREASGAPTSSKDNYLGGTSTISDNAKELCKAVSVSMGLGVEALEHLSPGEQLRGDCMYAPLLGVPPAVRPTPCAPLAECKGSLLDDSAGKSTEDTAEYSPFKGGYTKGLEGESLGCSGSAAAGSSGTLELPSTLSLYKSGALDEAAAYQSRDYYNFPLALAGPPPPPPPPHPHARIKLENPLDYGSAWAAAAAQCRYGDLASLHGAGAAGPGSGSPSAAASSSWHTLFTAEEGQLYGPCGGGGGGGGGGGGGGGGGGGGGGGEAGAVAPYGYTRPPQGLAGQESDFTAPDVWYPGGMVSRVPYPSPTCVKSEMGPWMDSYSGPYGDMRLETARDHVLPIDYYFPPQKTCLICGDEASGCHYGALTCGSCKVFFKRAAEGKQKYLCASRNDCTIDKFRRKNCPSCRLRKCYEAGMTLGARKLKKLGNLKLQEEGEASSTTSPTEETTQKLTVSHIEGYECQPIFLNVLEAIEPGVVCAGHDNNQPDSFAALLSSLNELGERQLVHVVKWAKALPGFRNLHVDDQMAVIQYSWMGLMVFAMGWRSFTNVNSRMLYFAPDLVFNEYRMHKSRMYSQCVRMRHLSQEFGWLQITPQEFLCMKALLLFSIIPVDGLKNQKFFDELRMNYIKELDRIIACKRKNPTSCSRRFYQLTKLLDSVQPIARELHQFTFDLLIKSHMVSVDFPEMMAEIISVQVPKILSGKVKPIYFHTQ

For `CCC[N+](CCC)(CCC)CCC`, the Potency result in experiment [1], in experiment [2], in experiment [3], in experiment [4], in [5] and in experiment [6] was “inactive” in each case. For the same molecule, the Potency entry in experiment [7], in [8], in experiment [10], in [11], in experiment [12] and in experiment [13] was “inactive” in each case. The Potency entry in experiment [14], in experiment [15] and in experiment [16] was “inactive” each time. In addition, the result in experiment [9] was inactive.
`Nc1cccc2ccccc12`: the Potency entry in [1], in experiment [2], in [3], in [4], in experiment [5] and in experiment [6] was “inactive” in each case. Moreover, the Potency entry in experiment [7], in experiment [8], in [10], in experiment [11], in experiment [12] and in [13] was “inactive” each time. Moreover, the Potency result in [17], in experiment [14], in [15] and in [16] was “inactive” in each case. In experiment [9], the call was inactive.
Turning to `CCC1CCC(=O)O1` (centres undefined), the Potency result in experiment [1], in experiment [2], in experiment [3], in experiment [4], in experiment [5] and in [6] was “inactive” throughout. Further, the Potency result in experiment [7], in [8], in experiment [10], in experiment [11], in experiment [12] and in experiment [13] was “inactive” in each case. Also, the Potency entry in [17], in experiment [14], in experiment [15] and in experiment [16] was “inactive” each time. For the same molecule, the molecule was called inactive in experiment [9].
With `CCOP(=S)(OCC)SCSc1cc(Cl)ccc1Cl`, the Potency entry in experiment [1], in experiment [2], in experiment [3], in [4], in experiment [5] and in experiment [6] was “inactive” throughout. In addition, the Potency result in [7], in experiment [8], in experiment [10], in experiment [11], in experiment [12] and in experiment [13] was “inactive” in each case. Also, the Potency result in experiment [17], in experiment [14], in [15] and in [16] was “inactive” in each case. For the same molecule, in [9], the molecule was called inactive.
Take `C[CH2][Hg][S]c1ccccc1C(=O)O`: the Potency in experiment [1] is 7.76 µM (active) and 4.77 µM (active); in [3], 3.09 µM (active) and 2.13 µM (active); in experiment [4], 4.77 µM (active); in experiment [5] it was 2.45 µM (active) and 2.13 µM (active); in [6], 1.1 µM (active) and 1.34 µM (active); in experiment [7] it was 3.09 µM (active) and 4.25 µM (active). For the same molecule, the Potency in [10] is 7.76 µM (active) and 2.39 µM (active); in experiment [11] it was 21.7 µM (active) and 5.96 µM (active); in experiment [12] it was 17.2 µM (active) and 11.9 µM (active); in [18], 7.7 µM (active) and 7.5 µM (active); in [13], 19.3 µM (active) and 23.7 µM (active); in experiment [14], 1.72 µM (active) and 1.19 µM (active). Also, the Potency in [15] was 1.93 µM (active) and 5.96 µM (active). In addition, the Potency entry in [2], in [17] and in experiment [16] was “inactive” in each case. Moreover, the call in [9] and in [19] was inactive.
As for `c1ccc2c(c1)sc1ccccc12`, the Potency entry in experiment [1], in experiment [2], in experiment [3], in experiment [4], in experiment [5] and in experiment [6] was “inactive” throughout. Besides, the Potency entry in experiment [7], in experiment [10], in experiment [11], in experiment [12], in experiment [20] and in [13] was “inactive” each time. The Potency entry in [17], in experiment [14], in [15] and in experiment [16] was “inactive” each time. Also, the molecule was classed as inactive in [9] and in experiment [19].
On to `CC1(C)CC(=O)CC(C)(C)N1[O]`, for which the Potency result in experiment [1], in experiment [2], in experiment [3], in experiment [4], in experiment [5] and in experiment [6] was “inactive” in each case. Moreover, the Potency result in experiment [7], in [10], in [11], in [12], in experiment [13] and in [17] was “inactive” each time. Further, the Potency entry in experiment [14], in experiment [15] and in experiment [16] was “inactive” throughout. In addition, the call in experiment [9] was inactive.
